Measured values reported in PubChem BioAssay AID720650 (Broad Institute, 2013).
Activity calls are given as the source filed them. No rule for the calls is given here.

Assay: C difficile toxins, biochemical counterscreen, UDPG substrate absence, confirmatory dose response (AID 720650)
Conditions: series mostly up to 19.5 µM; activity change, negative = inhibition: at the top concentration

Structure (SMILES) | AC50 | activity change, negative = inhibition
Cc1cccc(N/N=C/c2ccncc2)c1 | 1.1 µM (active) | –
Cc1ccc(C(=O)Nc2scc(-c3ccccc3)c2C(=O)O)cc1 | 9.56 µM (active) | –
CCOC(=O)c1ccc[n+](CC(=O)c2ccc(NC(=O)c3ccccc3)cc2)c1 | – | -0.189% (inactive)
Cc1ccc(C)c2sc(NC(=O)c3ccc(N4C(=O)CCC4=O)cc3)nc12 | – | -13.2% (inactive)
Nc1nc(CCOc2ccc(F)cc2)cs1 | – | -9.71% (inactive)
C[C@H](CO)N1C[C@H](C)[C@@H](CN(C)C(=O)Nc2ccc(C(F)(F)F)cc2)Oc2c(NS(=O)(=O)c3cn(C)cn3)cccc2C1=O | > 39 µM (inactive) | –
COc1ccc(CNCCc2ccc3c(c2)OCO3)cc1Br | – | 3.39% (inactive)
COc1ccc(C2=NS(=O)(=O)N(C)C(C(=O)NCc3ccc4c(c3)OCO4)=C2)cc1OC | – | -0.875% (inactive)
CCN(CC)CCNC(=O)C1CCN(S(=O)(=O)c2c(C)noc2/C=C/c2ccccc2F)CC1 | – | -10.2% (inactive)
N#CCCN(C(=O)COC(=O)c1cc(=O)c2ccccc2o1)c1ccccc1 | – | -5.26% (inactive)
c1ccc(Cc2nnc3n2N=C(c2ccccc2)CS3)cc1 | – | 4.55% (inactive)
Nc1ccccc1-c1nc2ccncc2[nH]1 | – | 8.76% (inactive)
Cc1ccc(CN2C(=O)CN=C(c3ccccc3)c3ccccc32)cc1 | – | -8.71% (inactive)
CCOC(=O)c1cc([N+](=O)[O-])sc1N | – | -0.818% (inactive)
O=c1[nH]c(CSc2nnc(Cc3ccccc3)o2)nc2ccccc12 | – | -13.2% (inactive)
O=C(Nc1ccc(O)cc1)C1CCCN1S(=O)(=O)c1ccc(F)cc1 (configuration not stated) | 10.9 µM (active) | –
CCCCNS(=O)(=O)c1ccc(OCC(=O)OC)cc1 | – | 0.773% (inactive)
COc1ccccc1C=C1SC(=S)NC1=O | – | -7.14% (inactive)
COc1ccc(NC2CCCN(C(=O)CN3CCOC3=O)C2)cc1OC (configuration not stated) | – | -10.4% (inactive)
Cc1nc2[nH]c(=S)[nH]c2c(=O)[nH]1 | > 39 µM (inactive) | –
CCc1[nH]c(=O)c(C#N)c2c1CCCC2 | – | -1.25% (inactive)
COc1cc(/C=C/C(=O)OCC(=O)N(C)Cc2ccccc2)ccc1O | – | -5.74% (inactive)
